Dicer processing: inhibitors of human Dicer processing of pre-microRNA. Q9UPY3. cat-ELCCA pre-miR-21 Dicer processing, chemiluminescence; active compounds read high. z-score at 25 µM. actives 6% (n = 47,000); in the data active = z-score above about 3, passing the limit was not always enough;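 also: higher signal means more uncleaved substrate so more Dicer inhibition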
Each line names hits and unclear results; the compound was inactive in the other large screens. Only a selection was taken, and hits are over-represented in it overall.

CCOc1cc(C2C(C(=O)OC)=C(C)NC3=C2C(=O)CC(c2ccc(OC)cc2)C3)ccc1O (stereo unspecified)	none
COc1ccc2c(c1OC)C(=O)N1c3ccccc3N=C(c3ccc(C)cc3)CC21 (stereo unspecified)	none
CSc1ccc(CN2CCN(S(=O)(=O)c3ccc(Cl)cc3)CC2)cc1	Dicer processing 3.5
NC(N)=NCCCC(NC(=O)c1ccccc1)C(=O)O (stereo unspecified)	none
CCOC(=O)c1sc(SC)c2c1CCc1cnc(SCC(=O)Nc3ccc(Cl)cc3)nc1-2	none
Cc1cc(N=Cc2ccccc2O)no1	Dicer processing 4.5
Cc1cccc(NC(c2ccccc2)c2ccc3ccc(C)nc3c2O)n1 (stereo unspecified)	none
O=C1c2cccc3c(Sc4ccccc4)ccc(c23)C(=O)N1NCCO	Dicer processing 3.25
COc1cc(C)c(S(=O)(=O)N2CCN(Cc3ccc4c(c3)OCO4)CC2)cc1C	none
CCOC(=O)N1CCC(N2CCN(S(=O)(=O)c3ccc(OC)cc3)CC2)CC1	none
CS(=O)(=NC(=O)c1ccc2nnsc2c1)c1ccccc1 (stereo unspecified)	none
CN(NC(=O)c1c(Cl)cccc1Cl)C(=S)NC(C)(C)C	none
CCN(CC)CC(=O)NN1CC(=O)N(c2cccc(Cl)c2)CC1=O	none
OCCNc1ncnc2c1c(-c1ccccc1)c(-c1ccccc1)n2Cc1ccco1	Dicer processing 5.9
COc1ccc(OC)c(Sc2ccc([N+](=O)[O-])cc2)c1	Dicer processing 4.5
Cc1cc(NC(=O)CSCC(=O)O)no1	none
COC(=O)CSc1nc(N)nc(C)c1Cl	none
COc1ccccc1C1C(C(=O)OC(C)C)=C(C)NC2=C1C(=O)CC(c1ccccc1)C2 (stereo unspecified)	none
CCCCNC1=CC(=O)CC(C)(C)C1	none
N#Cc1c(C(F)(F)F)cc(-c2ccccc2)nc1SCC(N)=O	none
COc1cc(OC)c(C2C(C#N)=C(N)Oc3n[nH]c(-c4ccccc4)c32)c(OC)c1 (stereo unspecified)	none
Cc1cnc(NC(=O)c2c(F)cccc2Cl)c(Br)c1	none
CSc1nc2cc(-c3ccc(Cl)cc3)nn2c(C)c1C(C)=O	none
CC1=C(C(=O)OCC2CCCO2)C(c2cccc(O)c2)C2=C(CC(C)(C)CC2=O)N1 (stereo unspecified)	Dicer processing 3.1
CCN(CC)c1ccc(C2C(C(=O)OCC3CCCO3)=C(C)NC3=C2C(=O)CCC3)cc1 (stereo unspecified)	none
O=C(c1cc2n(n1)C(C(F)(F)F)CC(c1ccc(Br)cc1)N2)N1CCOCC1 (stereo unspecified)	Dicer processing 5
Cc1cc(N=CNOC(=O)c2nn(-c3ccccc3)nc2C)no1	none
CCNC(=O)N(C)c1nncnc1C(=O)NC	Dicer processing 4.5
Cc1ccc(C(=O)c2oc3ccccc3c2N)cc1	none
CCCCN1Cc2c(n(CC(=O)c3ccc(OC)cc3)c3cc(-c4ccccc4)nn3c2=O)C1=O	none
COc1ccc(-c2nnsc2NC(=O)c2ccccc2CO)cc1	none
FC(F)(F)c1ccc(Sc2cc(C(F)(F)F)nc3cc(Cl)cc(Cl)c23)nc1	none
COC(=O)CSC1=C(C#N)C(=O)NC(c2ccc(O)cc2)S1 (stereo unspecified)	none
COC(=O)Nc1cc(C)nc2ccccc12	none
Clc1cc2c(cc1CSc1ncnc3nc[nH]c13)OCO2	none
CCOc1cc(C(F)(F)F)c(C(=O)NCc2ccc(Cl)cc2)cn1	none
Cc1ccc(O)c(-c2cc(C(F)(F)C(F)F)on2)c1	none
Cc1ccc(S(=O)(=O)Nc2ccc(C)cc2C)cc1	none
Cc1ccc(S(=O)(=O)N/N=C/C(=O)O)cc1	none
COC(=O)c1sc(N2CCOCC2)c(C#N)c1-c1ccc(Cl)cc1	none
O=C(O)COc1ccc(/C=C/c2nc(-c3ccccc3O)n(-c3ccccc3)n2)cc1	none
c1ccc(CCc2nnc3c4c5c(sc4ncn23)CCCC5)cc1	none
CN(NC(=O)c1ccc(Cl)cc1)c1ncc(Cl)cc1C(F)(F)F	none
CCCCCOC(=O)C1=C(C)NC2=C(C(=O)CCC2)C1c1ccc(OCC)c(OC)c1 (stereo unspecified)	Dicer processing 4.2
CCn1c[n+](CC(O)COc2ccccc2C)c2ccccc21 (stereo unspecified)	none
CCCCOC(=O)CCCN1C(=O)S/C(=C/c2ccc(OC)cc2)C1=S	none
N#Cc1cccnc1SCCOC(=O)c1cccc(Cl)c1	none
CC(C)Cc1ccc(C(=O)/C=C/N(C)C)cc1	none
O=C(O)COc1ccc2c(c1)oc(=O)c1ccccc12	none
Cc1c(-c2cc(NS(=O)(=O)c3ccccc3Cl)n(C)n2)sc2ccc(Cl)cc12	none
c1cnc2nc(-c3ccc4c(c3)OCCO4)cn2c1	none
COc1ccccc1-c1coc2cc(OCc3cc(Cl)cc4c3OCOC4)ccc2c1=O	none
c1ccc(-c2cc3ccccc3[nH]2)cc1	none
CCOc1cc(C2c3c(oc4ccc(C)cc4c3=O)C(=O)N2Cc2ccc(OC)cc2)ccc1O (stereo unspecified)	Dicer processing 3.15
CCNC(=S)Nc1sc(C)c(C)c1C(=O)OCC	Dicer processing 5.3
O=C(CSc1nc2c(c(C(F)(F)F)n1)CCc1ccccc1-2)N1CCCC1	none
CCOC(=O)NC(=S)Nc1cccc(C)n1	none
COc1cc(/C=C/c2nc(-c3ccccc3O)n(-c3ccccc3)n2)ccc1O	Dicer processing 6.04
COc1cc(C2(C)SCc3cc(C)c(C)cc3CS2)ccc1O	none
FC(F)(F)Oc1ccc(NCn2nnc3ccccc32)cc1	Dicer processing 3.61
CCC1CC(C)(c2csc(Nc3ccc(C)cc3)n2)OC1=O (stereo unspecified)	none
O=C(CSc1ncn[nH]1)c1ccc(-c2ccccc2)cc1	none
Cc1nn2c(=O)c(NC(=O)c3ccc(Cl)cc3)cnc2s1	none
